Screening results: PubChem BioAssay, National Center for Advancing Translational Sciences (NCATS)
GPT2 inhibitor: Primary qHTS assay for inhibitors of Glutamate pyruvate transaminase 2 (GPT2). Recombinant GPT2, coupled pyruvate oxidase/HRP Amplex Red fluorescence. Potency, µM (series often up to 57.7 µM), hits mostly inhibitors. 100,000 compounds, 0.25% hits. AID 1671188, 2021; also: nearly all actives have a fitted effect of over 60% in size
Target sequence (Q8TD30 whole entry, looked up): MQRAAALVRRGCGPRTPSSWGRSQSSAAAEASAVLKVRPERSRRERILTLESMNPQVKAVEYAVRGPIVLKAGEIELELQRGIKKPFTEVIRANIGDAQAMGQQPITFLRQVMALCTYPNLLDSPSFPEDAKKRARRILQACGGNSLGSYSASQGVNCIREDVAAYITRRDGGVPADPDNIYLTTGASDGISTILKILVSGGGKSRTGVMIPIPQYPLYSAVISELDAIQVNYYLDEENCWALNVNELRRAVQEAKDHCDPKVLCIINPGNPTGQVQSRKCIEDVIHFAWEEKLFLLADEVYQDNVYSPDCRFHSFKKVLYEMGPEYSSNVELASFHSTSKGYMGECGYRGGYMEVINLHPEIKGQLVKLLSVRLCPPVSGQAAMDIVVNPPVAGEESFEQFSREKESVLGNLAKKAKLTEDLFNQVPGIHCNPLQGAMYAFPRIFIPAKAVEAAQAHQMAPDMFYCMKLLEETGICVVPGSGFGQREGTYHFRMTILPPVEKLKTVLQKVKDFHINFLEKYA
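Fluorescence of coupled pyruvate oxidase/HRP/Amplex Red system (50uM Amplex, 30 min, dark) reports pyruvate formed by GPT2. Enzyme reaction: 10ng/uL GPT2, 2mM L-alanine, 250uM a-KG, 30 min room temperature, pH 7.5; 50uM AOA control.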
SNCA expr inh: Primary qHTS assay for inhibitors of alpha-synuclein gene (SNCA) expression; HEK-293 SNCA-luciferase knock-in, luminescence, 24 h; AID 1671194, 2021; Potency, µM (highest dose often 57.2 µM), hits mostly inhibitors; 140,000 compounds, 0.17% hits; also: nearly all actives have a fitted effect of over 45% in size
IP6K1 inh: Primary qHTS assay for small molecule inhibitors of Inositol hexaphosphate kinase 1 (IP6K1); Inositol hexakisphosphate kinase 1 (Homo sapiens), Q92551; IP6K1 kinase, ADP-Glo luminescence, 2 h; active compounds read low; activity change, % (series mostly up to about 58 µM); 140,000 compounds, 0.81% hits; in the data active = activity change below about -25%
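ADP-Glo luminescence measures ADP made by human IP6K1 during a 2 h RT reaction with ATP/IP6 (mix at 1.3 mM/130 uM); top library doses 57.5 and 19.1 uM final.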
SNCA viab count: GF-AFC viability counterscreen for inhibitors of alpha-synuclein gene (SNCA) expression. AID 1671193, 2021. 150,000 compounds, 0.12% hits. Potency, µM (doses to about 57.1 µM), usual class: cytotoxic. HEK-293-SNCA-luc viability, GF-AFC fluorescence, 24 h; also: nearly all actives have a fitted effect of over 30% in size
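HEK-293-SNCA-luc cells (1500/well) plated 24 h, then exposed 24 h to a dilution series; GF-AFC added 30 min at 37C, fluorescence 405/540 nm; normalised to medium-only and DMSO wells, Hill fit.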
Numbers stand for hits; ! = not confirmed by another sample. Most compounds without a hit are left out; they make up all but 1.1% or so of the library. Unless noted, calls follow the shape of the dose curve; as a rule, active = well fitted curve in the direction sought with a large enough effect; inconclusive = small, poorly fitted or top-dose-only effect, or another doubt; inactive = no such curve, though single readings can be large; an effect the other way counts as inactive or inconclusive.

`O=C(CCC1CCN(c2cc(NC3CC3)ncn2)CC1)NCc1cc(F)cc(F)c1` gave GPT2 inhibitor inactive, SNCA expr inh 4.47µM, IP6K1 inh inactive and SNCA viab count inactive.
For COc1ccc(NS(=O)(=O)c2ccc3c(c2)[C@H]2C=CC[C@H]2[C@@H](c2ccc(C(=O)O)cc2)N3)cc1 the results were SNCA expr inh inactive, IP6K1 inh -57.9 and SNCA viab count inactive.
`O=C(c1ccncc1)N1CCc2nc3cc(-c4ccccc4Cl)[nH]n3c(=O)c2C1` gave GPT2 inhibitor inactive, SNCA expr inh 7.94µM, IP6K1 inh inactive and SNCA viab count inactive.
`CC(=O)c1cccc(S(=O)(=O)NCCc2csc3nc(-c4ccc(F)cc4)nn23)c1` gave SNCA expr inh inactive, IP6K1 inh inactive and SNCA viab count 31.6µM.
Screening Cn1cnc2cc(-c3ccc(F)cc3)cc(C(=O)NCCc3ccccn3)c21 returned GPT2 inhibitor inactive, SNCA expr inh inactive, IP6K1 inh inactive and SNCA viab count inactive.
`Oc1cc(O)c2c(c1)O[C@H](c1ccc(O)c(O)c1)[C@H](O)C2` gave GPT2 inhibitor 28.2µM, SNCA expr inh inactive, IP6K1 inh inactive and SNCA viab count inactive.
Screening COc1cccc2c1C(=O)c1c(O)c3c(c(O)c1C2=O)C[C@@](O)(C(C)=O)C[C@H]3O[C@H]1C[C@H](N)[C@H](O)[C@H](C)O1 returned GPT2 inhibitor inactive, SNCA expr inh 0.241µM and SNCA viab count inconclusive.
For CC(C)C(=O)Nc1ncc(-c2cc(C(F)F)nn2-c2c(Cl)cccc2Cl)s1 the results were GPT2 inhibitor 10µM!, SNCA expr inh inactive, IP6K1 inh inactive and SNCA viab count inconclusive.
`O=C(Cc1c[nH]c2ncc(-c3ccccc3Oc3ccccc3)cc12)N1CCOCC1` gave GPT2 inhibitor inconclusive, SNCA expr inh inconclusive, IP6K1 inh inactive and SNCA viab count inactive.
For CCn1nccc1C(=O)N1CCc2nc3cc(-c4ccccc4Cl)[nH]n3c(=O)c2C1 the results were GPT2 inhibitor inactive, SNCA expr inh inconclusive, IP6K1 inh inactive and SNCA viab count inactive.
For CC(C)c1ccccc1Cc1cc(C(=O)Nc2ccc(S(=O)(=O)c3ccccc3C(C)(C)C)cc2)c(O)c(O)c1O the results were GPT2 inhibitor 27.3µM, SNCA expr inh inactive and SNCA viab count inactive.
`CN1CCC(N2CCC[C@@H](O)[C@H](NC(=O)c3ccc(OCc4ccccc4)cc3)C2)CC1` gave GPT2 inhibitor inactive, SNCA expr inh inactive, IP6K1 inh inactive and SNCA viab count inactive.
NCCCNc1ccc(Nc2nccc(Nc3cc(C4CC4)[nH]n3)n2)cc1 was read as GPT2 inhibitor inconclusive, IP6K1 inh inactive and SNCA viab count inconclusive.
`O=C(NCc1cccnc1)[C@@H]1C[C@@H](O)CN1C1CCN(C(=O)Cc2ccccc2)CC1` gave GPT2 inhibitor inactive, SNCA expr inh inactive, IP6K1 inh inactive and SNCA viab count inactive.
CC(C)C[C@H](NC(=O)CNC(=O)OCc1ccccc1)C(=O)N[C@@H](Cc1ccccc1)C(=O)CCl was read as GPT2 inhibitor inactive, IP6K1 inh inactive and SNCA viab count 23.8µM.
`CCOC(=O)[C@H]1C[C@]2(CCCCN(CCOC)C2=O)N(C(=O)Cc2cccs2)[C@H]1c1ccco1` gave IP6K1 inh inactive.
Screening COc1ccccc1-c1ccc(CN2CCC(NC(=O)C3CCCCC3)C2)cc1 (stereo unspecified) returned IP6K1 inh inactive.
CC(C)CN1C(=O)c2cccn2CC1C(=O)NCc1ccc(Cl)cc1 (stereo unspecified) was read as GPT2 inhibitor inactive, SNCA expr inh inconclusive, IP6K1 inh inactive and SNCA viab count inactive.
Cc1nc(C)n(CCCNC(=O)c2cc(S(N)(=O)=O)ccc2F)n1 was read as GPT2 inhibitor inactive, SNCA expr inh inactive, IP6K1 inh inactive and SNCA viab count inactive.
`COc1ccc(-n2nc(C)c([C@@H]3C=C[C@@H](NCc4ccc(N(C)C)cc4)C3)c2C)cc1` gave GPT2 inhibitor inactive, SNCA expr inh inactive, IP6K1 inh inactive and SNCA viab count inactive.
Cc1ccc(C)c(-n2nc(-c3c(C)nc4scc(CC(=O)NCc5ccco5)n4c3=O)cc2C)c1 was read as GPT2 inhibitor inactive, SNCA expr inh inconclusive, IP6K1 inh inactive and SNCA viab count 8.91µM.
`c1ccc(-c2nc(-c3ccncc3)no2)c(OC2CCN(C3CCCC3)C2)c1` (stereo unspecified) gave GPT2 inhibitor inactive, SNCA expr inh inactive, IP6K1 inh inactive and SNCA viab count inactive.
For Fc1ccc(CN2CC[C@H](c3nc4ccc(C(F)(F)F)cc4[nH]3)C2)cc1F the results were GPT2 inhibitor inconclusive, SNCA expr inh 7.94µM, IP6K1 inh inactive and SNCA viab count 31.6µM.
CC(C)C(=O)NCCNC(=O)c1ccc(-c2cccc(C(F)(F)F)c2)cc1 was read as IP6K1 inh inactive.
O=C(Cc1c[nH]c2ncc(-c3ccc(Oc4ccccc4)cc3)cc12)N1CCOCC1 was read as GPT2 inhibitor inactive, SNCA expr inh 25.1µM, IP6K1 inh inactive and SNCA viab count inconclusive.
For O=C(Nc1ncc(-c2cc(C(F)F)nn2-c2c(Cl)cccc2Cl)s1)C1CC1 the results were GPT2 inhibitor inconclusive, SNCA expr inh inconclusive, IP6K1 inh inactive and SNCA viab count inconclusive.
Screening O=C(NCc1ccccc1)c1ccc2nnc(-c3cccnc3)n2c1 returned GPT2 inhibitor inactive, SNCA expr inh 25.1µM, IP6K1 inh inactive and SNCA viab count inactive.
Screening O=C(CCC1CCN(c2cc(NC3CC3)ncn2)CC1)NCc1ccc(F)cc1F returned GPT2 inhibitor inactive, SNCA expr inh 3.55µM, IP6K1 inh inactive and SNCA viab count inactive.
For O=C(Cc1c[nH]c2ncc(-c3cccc(O)c3)cc12)N1CCOCC1 the results were GPT2 inhibitor inactive, SNCA expr inh inconclusive, IP6K1 inh inactive and SNCA viab count inactive.
CCN1CCC(N2CCC(Oc3ccccc3-c3nc(-c4ccncc4)no3)C2)CC1 (stereo unspecified) was read as GPT2 inhibitor inactive, SNCA expr inh inconclusive, IP6K1 inh inactive and SNCA viab count 14.1µM.
Screening FC(F)(F)c1cccc(Nc2nc3nonc3nc2Nc2ccc(Cl)cc2)c1 returned SNCA expr inh 11.2µM, IP6K1 inh inactive and SNCA viab count inconclusive.
`O=C(Cc1c[nH]c2ncc(-c3ccc(F)cc3)cc12)NCc1cccnc1` gave GPT2 inhibitor inactive, SNCA expr inh inactive, IP6K1 inh inactive and SNCA viab count inactive.
CC(C)(C)C(=O)Nc1ccc(-c2nc3ccccc3s2)cc1 was read as SNCA expr inh 1.41µM, IP6K1 inh inactive and SNCA viab count inactive.
